The values that follow come from PubChem BioAssay (NCI).

Among the test systems are NCI-H23 lung; NCI-H226 lung; NCI-H322M lung; HOP-62 NSCLC; NCI-H460 lung; HOP-92 NSCLC; NCI-H522 lung; A549/ATCC NSCLC; 786-0 renal; COLO 205 colon; DU-145 prostate; K-562 leukemia; MALME-3M melanoma; MDA-MB-231 breast; RXF 393 renal; SF-268 CNS; SF-295 CNS; SF-539 CNS; UACC-257 melanoma; M14 melanoma.
Common to all, as to test: NCI-60 one-dose screen, 48 h (100 = growth as untreated, 0 = no growth, -100 = all killed)
Holding throughout (details): 10 µM unless noted

This is part of a sample that, as a whole, favours compounds with a hit. Of some 83,000 tested, about 20% had one in any assay.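 Step 1: grow cells in 96-well plates. Step 2: add test compound at a single concentration. Step 3: incubate 48 h. Step 4: record percent growth.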 Unmarked numbers belong to inactive results. The source made the active and inactive calls. How the source made its calls: active means growth percent below 10; inactive means the rest.

For `NCCOc1ncccc1/C=C1\C2C=CC=CC2C2C=CC(F)=CC12` (stereo not given), the growth with NCI-H23 lung was 2.79% (active); with NCI-H226 lung, -26.2% (active); with NCI-H322M lung, 64.5%; in the test on HOP-62 NSCLC it was 10.5%; in the test with NCI-H460 lung it was -22% (active); with HOP-92 NSCLC, 28.9%. Also, the growth is 47.8% with NCI-H522 lung; -56.5% (active) in the test on A549/ATCC NSCLC; 1.24% (active) in the test on 786-0 renal; 27.2% with COLO 205 colon; 6.22% (active) in the test on DU-145 prostate; 8.35% (active) in the test on K-562 leukemia. Further, the growth was 39.2% with MALME-3M melanoma; 37.4% in the test with MDA-MB-231 breast; 39.9% in the test with RXF 393 renal; 32.3% in the test with SF-268 CNS; -2.83% (active) in the test with SF-295 CNS; 11.1% with SF-539 CNS. In addition, the values for the growth in the test on UACC-257 melanoma and with M14 melanoma were 71.7% and 18.8%, respectively.
On to `COc1ccc(C(Cc2ccccc2)NCCN2CCOCC2)cc1` (stereo not given), for which the growth is 100% in the test on NCI-H23 lung; 109% with NCI-H226 lung; 95.7% in the test on NCI-H322M lung; 93.1% with HOP-62 NSCLC; 107% with NCI-H460 lung; 106% with HOP-92 NSCLC. Besides, the growth in the test on NCI-H522 lung was 71.1%; in the test on A549/ATCC NSCLC it was 97.8%; in the test with 786-0 renal it was 89.4%; with COLO 205 colon it was 96.1%; with DU-145 prostate it was 110%; with K-562 leukemia, 101%. For the same compound, the growth in the test with MALME-3M melanoma was 86.8%; in the test with MDA-MB-231 breast it was 110%; in the test on RXF 393 renal, 104%; in the test with SF-268 CNS, 98%; with SF-295 CNS, 99.4%; in the test on SF-539 CNS, 99.6%. Moreover, the growth with UACC-257 melanoma was 109%; with M14 melanoma, 90.6%.
Regarding `O=c1c2cc(F)ccc2sc2c(N3CCNCC3)nc3ccc(F)cc3c12`, the growth with NCI-H23 lung is 61.3%; in the test on NCI-H226 lung it was 83.8%; in the test with NCI-H322M lung, 55.4%; in the test on HOP-62 NSCLC, 57.5%; with NCI-H460 lung, -88.4% (active); in the test with HOP-92 NSCLC it was 7.38% (active). Also, the growth with NCI-H522 lung is 8.28% (active); with A549/ATCC NSCLC, 13.2%; with 786-0 renal it was 60.5%; in the test on COLO 205 colon it was -51.9% (active); in the test with DU-145 prostate, -84.7% (active); with K-562 leukemia, -37.8% (active). Besides, the growth in the test on MALME-3M melanoma was 82.6%; with MDA-MB-231 breast it was -76.4% (active); with RXF 393 renal, 50.9%; in the test on SF-268 CNS, 48.3%; with SF-295 CNS, 77.8%; with SF-539 CNS, -89.4% (active). Also, the growth with UACC-257 melanoma was 96.3%; in the test on M14 melanoma, -62% (active).
`COc1ccc(C2NC(=O)C(C#N)c3c2sc2c(F)cccc32)c(OC)c1` (stereo not given): the growth with NCI-H23 lung is 64.8%; with NCI-H226 lung, 62.2%; in the test on NCI-H322M lung it was 90.4%; in the test with HOP-62 NSCLC it was 57.4%; in the test on NCI-H460 lung, 31.8%; in the test with HOP-92 NSCLC, 42.2%. Further, the growth with NCI-H522 lung was 7.97% (active); in the test on A549/ATCC NSCLC it was 58.5%; with 786-0 renal, 68.5%; with COLO 205 colon, 88.3%; in the test on DU-145 prostate, 90.5%; in the test on K-562 leukemia, 23.9%. The growth with MALME-3M melanoma is 39.8%; in the test on MDA-MB-231 breast, 72.7%; with RXF 393 renal, 9.65% (active); with SF-268 CNS, 52.1%; in the test on SF-295 CNS, 27.7%; with SF-539 CNS it was 8.87% (active). Further, the growth was 68.3% in the test on UACC-257 melanoma and 37.8% in the test with M14 melanoma.
Turning to `CCN(CC)S(=O)(=O)c1ccc(NC(=O)CSc2nnc(C)n2-c2ccccc2)cc1`, the growth with NCI-H23 lung is 97.6%; in the test on NCI-H226 lung, 95.3%; with NCI-H322M lung, 113%; in the test on HOP-62 NSCLC, 104%; in the test on NCI-H460 lung, 115%; in the test with HOP-92 NSCLC, 76.9%. In addition, the growth is 85.3% with NCI-H522 lung; 109% in the test on A549/ATCC NSCLC; 109% in the test on 786-0 renal; 112% with COLO 205 colon; 120% in the test on DU-145 prostate; 88.5% with K-562 leukemia. Moreover, the growth in the test on MALME-3M melanoma is 132%; in the test with MDA-MB-231 breast, 108%; in the test with RXF 393 renal, 110%; in the test with SF-268 CNS it was 97.7%; in the test on SF-295 CNS, 115%; in the test with SF-539 CNS, 101%. For the same compound, the values for the growth in the test with UACC-257 melanoma and with M14 melanoma were 95.4% and 116%, respectively.
In the case of `NCCNc1nc2ccccc2c2c(=O)c3cccc(F)c3sc12`, the growth with NCI-H23 lung is 70%; in the test on NCI-H226 lung, 78.5%; in the test on NCI-H322M lung it was 64.7%; with HOP-62 NSCLC, 58%; in the test with NCI-H460 lung, 13.8%; in the test with HOP-92 NSCLC it was 59.9%. Further, the growth was 59.2% in the test on NCI-H522 lung; 41.1% with A549/ATCC NSCLC; 76.7% in the test with 786-0 renal; 26.6% in the test with COLO 205 colon; 37% in the test with DU-145 prostate; 17.2% in the test on K-562 leukemia. Moreover, the growth in the test on MALME-3M melanoma was 88.4%; with MDA-MB-231 breast, 44.7%; with RXF 393 renal, 83.3%; in the test with SF-268 CNS it was 61.6%; with SF-295 CNS, 91.7%; in the test with SF-539 CNS, 59.2%. Further, the results for the growth with UACC-257 melanoma and in the test with M14 melanoma were 101% and 83.3%, respectively.
As to `N#Cc1c(Nc2cccc(Cl)c2)sc(C(=O)c2cc3cc(Cl)ccc3o2)c1N`, the growth is 77% in the test with NCI-H23 lung; 94% with NCI-H226 lung; 113% in the test on NCI-H322M lung; 107% with HOP-62 NSCLC; 46.7% with NCI-H460 lung; 8.1% (active) with HOP-92 NSCLC. The growth with NCI-H522 lung was 34.8%; in the test on A549/ATCC NSCLC it was 94.1%; in the test with 786-0 renal, 96.9%; in the test with COLO 205 colon, 89%; in the test on DU-145 prostate it was 30.6%; in the test with K-562 leukemia, 51.9%. Further, the growth in the test on MALME-3M melanoma was 101%; in the test on MDA-MB-231 breast, 75.6%; with RXF 393 renal, 105%; with SF-268 CNS, 67.7%; with SF-295 CNS it was 123%; in the test on SF-539 CNS, 84%. The growth in the test with UACC-257 melanoma was 102%; with M14 melanoma, 105%.
Consider `Cc1ccc(-c2nc(N3CCN(CC(=O)Nc4ccc(Cl)c(C(F)(F)F)c4)CC3)c3ccccc3n2)cc1`, for which the growth in the test with NCI-H23 lung was 92.5%; in the test on NCI-H226 lung, 90.3%; with NCI-H322M lung, 87.3%; in the test on HOP-62 NSCLC it was 98.6%; in the test with NCI-H460 lung, 92.7%; in the test on HOP-92 NSCLC, 96.5%. Further, the growth with NCI-H522 lung was 81.6%; in the test with A549/ATCC NSCLC it was 75.8%; in the test on 786-0 renal it was 91.1%; in the test on COLO 205 colon it was 86.3%; in the test on DU-145 prostate, 105%; in the test with K-562 leukemia, 69%. Further, the growth in the test on MALME-3M melanoma is 106%; with MDA-MB-231 breast, 90.7%; with RXF 393 renal, 80.5%; in the test on SF-268 CNS, 81.6%; in the test with SF-295 CNS, 104%; with SF-539 CNS, 95.9%. The results for the growth with UACC-257 melanoma and in the test with M14 melanoma were 94.5% and 95.7%, respectively.
